Source: PubChem BioAssay (National Center for Advancing Translational Sciences (NCATS))
Hits are enriched below; roughly 3.2% of the tested compounds scored in any of these assays.
RE007 growth inh: qHTS Assay for Inhibitors of the HIV-1 protein Vpr. Potency, µM (highest dose often 92.2 µM), for the others: at the highest dose activity change, negative = less growth, usual class: inhibitors. S. pombe RE007 Vpr strain, BacTiter-Glo ATP luminescence, 24 h. AID 651644, 2012. 360,000 compounds, 0.21% hits; active = well fitted falling curve with a large enough effect; inconclusive = small, poorly fitted or top-dose-only effect; inactive = no such curve, though single readings can be large or run the other way; note: nearly all actives have a fitted effect of over 50% in size
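Fission yeast RE007 carrying one integrated HIV-1 vpr copy, seeded at OD 0.01 in PMG+AL medium with 23 nL pinned compound. Grown 24 h at 30 degrees; viability read by BacTiter-Glo luminescence after 5 min.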
AMA1-RON2 inh: qHTS for Inhibitors of AMA1-RON; Towards Development of Antimalarial Drug Lead: Primary Screen; Plasmodium falciparum AMA1 (3D7) - RON2 peptide interaction; AlphaScreen AMA1-biotinylated RON2 peptide binding; Potency, µM (titrated, usually from 58.2 µM), for the others: at the highest dose activity change, negative = inhibition, most hits filed as inhibitors; 360,000 compounds, 0.2% hits;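 note: 0% = vehicle wells and -100% = peptide control; nearly all actives have a fitted effect of over 45% in size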
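AMA1 (3D7) with his tag at 25 nM final met compounds first, then biotinylated RON2 peptide at 25 nM; detection used donor plus acceptor beads, 10 µg/mL apiece, read by AlphaScreen after 30 min at room temperature.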
AmpC no deterg: qHTS Inhibitors of AmpC Beta-Lactamase (assay without detergent); AID 485341, 2010; Potency, µM (doses to about 57.1 µM), inactives show top-dose activity change, negative = inhibition, usual class: inhibitors; 330,000 compounds, 0.52% hits; AmpC nitrocefin hydrolysis, absorbance 480 nm, 0.0001% Triton;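 note: plate controls were no compound for no effect and no enzyme for full effect; nearly all actives have a fitted effect of over 20% in size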
Target sequence (P00811 whole entry, looked up): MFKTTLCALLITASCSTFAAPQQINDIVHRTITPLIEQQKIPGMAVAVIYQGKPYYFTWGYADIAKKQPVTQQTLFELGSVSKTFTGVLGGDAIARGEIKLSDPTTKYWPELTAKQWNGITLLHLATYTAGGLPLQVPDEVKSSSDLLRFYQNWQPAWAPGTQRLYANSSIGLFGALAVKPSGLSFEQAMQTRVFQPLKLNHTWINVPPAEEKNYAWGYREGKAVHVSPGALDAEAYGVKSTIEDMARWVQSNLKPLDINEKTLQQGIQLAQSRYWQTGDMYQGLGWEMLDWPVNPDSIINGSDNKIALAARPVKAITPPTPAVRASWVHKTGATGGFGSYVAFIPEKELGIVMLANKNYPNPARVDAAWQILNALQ
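AmpC (5.3 nM in the dispensed reagent) in 20 mM phosphate pH 7.0 with 0.01% (detergent screen) or 0.0001% Triton X-100 was preincubated with compounds for 15 min at room temperature. Nitrocefin was then added from an 800 uM solution, and hydrolysis was followed at 480 nm.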
Sm TGR inh: qHTS Assay for the Inhibitors of Schistosoma Mansoni Peroxiredoxins; 360,000 compounds, 3% hits; purified TGR, DTNB reduction, TNB absorbance 405 nm; Potency, µM (titrated, usually from 114 µM), without a hit: at the highest dose activity change, negative = inhibition, most hits filed as inhibitors; Schistosoma mansoni thioredoxin glutathione reductase (TGR), Q962Y6; note: nearly all actives have a fitted effect of over 60% in size
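TGR 20 nM + NADPH 100 uM (dispensed conc.), cpd preinc 15 min RT; start with NADPH (500 uM addition) then DTNB (15 mM addition). Kinetic TNB absorbance, 405 nm filter. Four-parameter Hill fit across titration.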
AmpC detergent: qHTS Inhibitors of AmpC Beta-Lactamase (assay with detergent) | 370,000 compounds, 0.041% hits | P00811 | AmpC hydrolysis of nitrocefin, absorbance 480 nm, 0.01% Triton | Potency, µM (series often up to 114 µM), without a hit: at the top dose activity change, negative = inhibition, hits mostly inhibitors;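 note: 0% = no-compound wells and -100% = no-enzyme wells; nearly all actives have a fitted effect of over 25% in size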
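20 mM phosphate pH 7.0 + 0.01% (detergent screen) or 0.0001% Triton X-100; 5.3 nM AmpC reagent; cpd preinc 15 min RT; nitrocefin (800 uM stock) to start; A480 q20 s × 4 min; Activity was normalised to no-enzyme and no-compound control wells.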
* hit, by the source's call; u = inconclusive; x = no result given; [ ] = another dose, or the depositor's remark. Unless noted, calls come from the whole dose curve; as a rule, active = well fitted curve in the direction sought with a large enough effect; inconclusive = small, poorly fitted or top-dose-only effect, or another doubt; inactive = no such curve, though single readings can be large; an effect the other way counts as inactive or inconclusive. Unless noted, % is set by controls: 0 for no effect and ±100 for the full control effect; potency is the fitted concentration of half-maximal effect.

SMILES | RE007 growth inh | AMA1-RON2 inh | AmpC no deterg | Sm TGR inh | AmpC detergent
CCCCN1C(=O)c2[nH]nc(-c3ccccc3O)c2C1c1ccc(OCc2ccccc2)cc1 (centres undefined) | x | x | x | 5% | -2%
O=C(NC(=S)Nc1cccc2c(O)cccc12)c1ccco1 | -17% | 54% | -52% | 25µM* | -8%
O=[N+]([O-])c1ccc(Nc2ccc3ccccc3c2)nc1 | 14% | -5% | 0.32µM* | 0% | 1%
CCCCN1CCc2nc(N3CCN(c4ncccn4)CC3)ncc2C1 | x | x | x | -2% | 12%
O=C(NCC1CC1)c1ccc(Nc2nc3ccc(Br)cc3[nH]2)cc1 | -7% | -13% | -41% | 3.5µM* | 0%
COc1cc(OC)c(OC)cc1/C=C/c1nc2cc3ccccc3cc2c(=O)n1-c1ccc(F)cc1F | x | x | x | 13% | -3%
COc1ccc(CNc2ncnc3c2nnn3C)cc1 | x | x | x | 2% | -4%
O=C(N/N=C/C=C/c1ccccc1)c1cccnc1 | 13% | 98% | -20% | -1% | 1%
Cc1ccc(S(=O)(=O)c2nc(-c3ccccc3)oc2NCCN2CCOCC2)cc1 | 20% | 21% | 210% | 45µM* | -11%
CS(=O)(=O)c1ccc(C(=O)OCC(=O)NC(=O)C2COc3ccccc3O2)cc1[N+](=O)[O-] (centres undefined) | -2% | -5% | -30% | x | x
O=C(C1CC1)N1CCc2cc(Br)cc(S(=O)(=O)N3CCN(c4cccc(C(F)(F)F)c4)CC3)c21 | x | x | x | 0% | u
Cc1oc(-c2ccc(Cl)cc2)nc1CS(=O)CC(=O)NC1CC1 (centres undefined) | 1% | -4% | 1% | 16µM* | 2%
Cc1cccc(N(CC(=O)Nc2ccc(Br)cc2)S(C)(=O)=O)c1C | x | x | x | 10% | 7%
COCCNC(=O)c1cc(-c2cccs2)on1 | 0% | -2% | 6.3µM* | 4% | u
CN(Cc1ccco1)C(=O)CN1C(=O)NC2(CCCC2)C1=O | 4% | -1% | -11% | x | x
COC(=O)C1=C(O)/C(=C\c2sccc2C)N=C1C | -23% | -11% | -6% | -4% | 5%
COc1cc(C(=O)OCC(=O)NCc2ccco2)cc(OC)c1OC | -1% | -9% | -9% | 45µM* | -15%
Cc1ccc(C)c(CN2C(=O)c3ccccc3S(=O)(=O)c3ccc(C(=O)N4CCOCC4)cc32)c1 | x | x | x | -17% | -18%
O=[N+]([O-])c1cc(CS(=O)(=O)Oc2ccc(Cl)cc2)c(O)c([N+](=O)[O-])c1 | -13% | -26% | x | x | x
C=CCN1C(=O)CS/C1=C(\C#N)S(=O)(=O)c1ccc(C)cc1 | 3% | -7% | 14µM* | 4% | -12%
CC(C)Cn1c([N+](=O)[O-])nc2c1c(=O)[nH]c(=O)n2C | 2% | 2% | 2% | 22µM* | -1%
O=C(O)c1cccc2c1C(=O)c1ccc(-c3ccc(F)cc3OCc3ccccc3)cc1S2(=O)=O | 5% | 3% | 143% | 32µM* | 8%
O=C(CCSc1ccccc1)N1CCCC1 | 8% | 3% | 0% | 8% | -2%
CCN(CC)C(=O)Cn1c(=O)cc(C)c2c(C)nn(-c3cccc(Cl)c3C)c21 | x | x | x | 3% | 3%
CCc1ccc(N(C(=O)c2ccco2)C(C(=O)NC2CCCC2)c2ccncc2)cc1 (centres undefined) | -1% | 0% | 18% | -9% | 2%
COc1ccccc1C(=O)NC(=S)Nc1cccc2cc(O)ccc12 | -8% | 7% | x | x | x
CCCN1C(=O)c2cc(C(=O)Nc3ccc(OC)cc3OC)ccc2C1Nc1ccc(OC)cc1OC (centres undefined) | -15% | 14µM* | 156% | 0% | 0%
CCCn1c(=O)c2sccc2n2c(CCCC(=O)NC3CCCCC3)nnc12 | x | x | x | 5% | 13%
CCN1CCN(c2csc3ccc(C)cc3c2=O)CC1 | x | x | x | 0% | 11%
Cc1oc2cc(Br)c(O)c(Br)c2c1-c1ccccc1 | u | -7% | -37% | 10µM* | -14%
